Most compounds without a hit are left out; they make up all but 3% or so of the library.
PMP22 txn = Cell-based coincidence reporter assay to measure PMP22 gene transcription in S16 Pmp22-F2sN cells - Primary screen; Potency, µM (highest dose often 57.5 µM), hits mostly inhibitors; S16 Pmp22-F2sN Schwann cells, FLuc/NLuc coincidence luminescence, 24 h; 2% of 43,000 active; active = clear falling dose curves in both reporters; inconclusive = both reporters move, but less clearly or upward; inactive = either reporter flat; the % is the NLuc reporter signal
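S16 Schwann cells carrying FLuc/NLuc coincidence reporter in the Pmp22 3' UTR treated with compound 24 h at 37C; FLuc then NLuc luminescence read sequentially by dual-luciferase reagents.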
pS6 MEF inh = Acumen qHTS Assay for Inhibitors of the mTORC1 Signaling Pathway in MEF (Tsc2-/-, p53-/-) Cells: Sytravon. Tsc2-/- p53-/- MEF, phospho-rpS6 immunofluorescence/PI, 24 h. Potency, µM (series often up to 38.3 µM), actives largely listed as inhibitors. 0.78% of 44,000 active. AID 493208, 2011; note: nearly all actives have a fitted effect of over 50% in size
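Tsc2-/-, p53-/- mouse embryonic fibroblasts (empty-vector line) exposed to compound 24 hrs at 37 C, fixed, immunostained for phospho-rpS6 and counterstained with propidium iodide. Acumen laser scanning gives % positive cells from Alexa 488/PI ratio, thresholded using 7.5 nM rapamycin; PI count gives viability.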
S16 F2sN tox = Cell viability qHTS assay in S16 Pmp22-F2sN cells; S16 Pmp22-F2sN Schwann cells viability, CellTiter-Glo, 24 h; Potency, µM (doses to about 57.5 µM), usual class: cytotoxic; AID 1508642, 2021; 0.48% of 43,000 active; note: nearly all actives have a fitted effect of over 65% in size
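Used to flag compounds lowering reporter output through toxicity, this quantitative HTS measures ATP-based CellTiter-Glo luminescence in S16 Pmp22-F2sN Schwann cells after 24 h compound exposure at 37C.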
GALC G270D act = A Novel Cell-Based Assay to Identify Small Molecules for B -Galactocerebrosidase; 0.1% of 45,000 active; P54803; 145M-Twi-hGALC-G270D cells (Twitcher mouse brain line with human GALC G270D), HMU-beta-Gal fluorescence, 48 h; Potency, µM (top dose mostly 57.5 µM), usual class: activators; note: nearly all actives have a fitted effect of over 65% in size
Target sequence (P54803 whole entry G286D): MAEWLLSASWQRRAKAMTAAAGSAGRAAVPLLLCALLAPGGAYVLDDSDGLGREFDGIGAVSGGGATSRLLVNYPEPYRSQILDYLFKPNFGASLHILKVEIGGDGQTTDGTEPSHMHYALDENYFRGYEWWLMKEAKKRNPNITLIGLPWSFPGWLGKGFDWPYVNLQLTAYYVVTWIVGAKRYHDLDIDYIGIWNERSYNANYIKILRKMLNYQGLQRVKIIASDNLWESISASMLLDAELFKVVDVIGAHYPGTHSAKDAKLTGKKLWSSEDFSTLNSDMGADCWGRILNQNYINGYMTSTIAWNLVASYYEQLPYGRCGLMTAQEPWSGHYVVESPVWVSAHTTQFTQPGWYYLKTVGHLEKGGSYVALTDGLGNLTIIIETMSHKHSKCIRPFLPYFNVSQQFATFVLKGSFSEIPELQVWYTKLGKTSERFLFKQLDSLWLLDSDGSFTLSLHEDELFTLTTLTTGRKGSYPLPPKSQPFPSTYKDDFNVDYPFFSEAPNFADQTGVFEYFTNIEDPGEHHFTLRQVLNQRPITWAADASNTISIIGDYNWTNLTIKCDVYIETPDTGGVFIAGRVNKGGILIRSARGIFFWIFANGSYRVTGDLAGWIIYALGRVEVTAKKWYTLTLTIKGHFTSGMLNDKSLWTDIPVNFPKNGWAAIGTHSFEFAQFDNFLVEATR
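Mutant human GALC (G270D), stably expressed in a Twitcher mouse brain cell line lacking endogenous GALC, is measured in live-treated cells via 6-hexadecanoylamino-4-methylumbelliferyl-β-galactoside hydrolysis (0.1 mM final, pH 5.2) with fluorescent detection.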
p53null 39C kill = qHTS Screen for Compounds that Selectively Target Cancer Cells with p53 Mutations: Cytotoxicity of p53 Null Cells at the Nonpermissive Temperature; Potency, µM (top dose mostly 46.1 µM), actives largely listed as cytotoxic; 0.97% of 55,000 active; H1299 p53-null (neo) cells, 39C, ATPlite viability, 24 h; note: nearly all actives have a fitted effect of over 50% in size
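H1299 lung cancer cells, p53-null (H1299-neo) or expressing p53 A138V (H1299-p53A138V), were plated overnight at 37C, then exposed to compounds at up to 46 uM for 24 hr at 39C. Viability was read by ATP-based luminescence.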
p53null 32C kill = qHTS Screen for Compounds that Selectively Target Cancer Cells with p53 Mutations: Cytotoxicity of p53 Null Cells at the Permissive Temperature. H1299-neo p53 null cells, ATP luminescence, 24 h, 32C. AID 903, 2007. Potency, µM (doses to about 46.1 µM), hits mostly cytotoxic. 0.62% of 55,000 active; note: nearly all actives have a fitted effect of over 55% in size
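We seeded p53-null H1299-neo cells, incubated them overnight at 37C, and added compounds across a range up to 46 uM. After 24 hours at 32C, ATP reagent was applied for 20 min at room temperature and luminescence recorded.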
NLuc saturating = Biochemical NLuc saturation counterscreen for small molecule modulators of PMP22 gene expression - Nano-Glo assay; shares compounds with PMP22 txn; Secreted NLuc enzyme (filtered S16 cell medium), Nano-Glo luminescence; Potency, µM (highest dose often 57.5 µM), hits mostly inhibitors; 4% of 690 active
NLuc Km counter = Biochemical coelenterazine-based NLuc counterscreen for small molecule modulators of PMP22 gene expression - Km assay; shares compounds with PMP22 txn; 5% of 690 active; Potency, µM (series often up to 57.5 µM), most hits filed as inhibitors; AID 1508639, 2021; secreted NLuc enzyme, coelenterazine luminescence, Km conditions
FLuc ctr PMP22 = Biochemical FLuc counterscreen for small molecule modulators of PMP22 gene expression | shares compounds with PMP22 txn | 690 tested, under 10 active | Potency, µM (doses to about 57.5 µM), usual class: inhibitors | purified P. pyralis FLuc, luminescence, 10 min
S16 viab conf = Cell viability qHTS assay in S16 Pmp22-F2sN cells - Confirmatory screen; shares compounds with PMP22 txn; Potency, µM (highest dose often 57.5 µM), hits mostly cytotoxic; S16 Schwann cells viability, CellTiter-Glo ATP luminescence, 24 h; AID 1508641, 2021; 7% of 690 active
PMP22 txn conf = Cell-based coincidence reporter assay to measure PMP22 gene transcription in S16 Pmp22-F2sN cells - Confirmatory screen; shares compounds with PMP22 txn; S16 Schwann cells Pmp22-F2sN, dual luciferase, 24 h; Potency, µM (highest dose often 57.5 µM), usual class: inhibitors; 22% of 690 active; active = clear falling dose curves in both reporters; inconclusive = both reporters move, but less clearly or upward; inactive = either reporter flat; the % is the FLuc reporter signal
A number is an active result; 0 = inactive; ? = inconclusive; - = not tested or not shown. Unless noted, calls come from the whole dose curve; as a rule, active = well fitted curve in the direction sought with a large enough effect; inconclusive = small, poorly fitted or top-dose-only effect, or another doubt; inactive = no such curve, though single readings can be large; an effect the other way counts as inactive or inconclusive.

SMILES	PMP22 txn	pS6 MEF inh	S16 F2sN tox	GALC G270D act	p53null 39C kill	p53null 32C kill	NLuc saturating	NLuc Km counter	FLuc ctr PMP22	S16 viab conf	PMP22 txn conf
CCOc1ccc(/C=C/c2nc(C#N)c(NCc3ccccc3)o2)cc1	?	?	0	0	?	0	0	0	0	0	0
O=C(Nc1ccc2c(c1)OCO2)c1cccn(Cc2cccc(F)c2)c1=O	0	0	0	0	0	0	-	-	-	-	-
CCCOC(=O)c1c(C)oc2c1cc(NS(=O)(=O)c1ccc(OCC)cc1)c1ccccc12	8.9µM	?	0	0	?	0	0	0	0	0	?
CCCNC(=O)c1cnn2c(C)c(Cc3c(C)cc(C)cc3C)c(C)nc12	16µM	0	?	0	0	0	?	22µM	0	0	?
CCC(=O)O[C@@H]1C=C2CCC3C(CCC4(C)C3CC[C@@H]4OC(=O)CC)C2CC1 (stereo partly drawn)	-	-	-	0	-	-	-	-	-	-	-
O=[N+]([O-])/N=C1\NCCN1Cc1ccc(Cl)nc1	-	-	-	0	-	-	-	-	-	-	-
CCOc1ccc(Nc2c(S(=O)(=O)c3ccc(C)cc3)cnc3ccccc23)cc1	?	0	?	0	0	0	-	-	-	-	-
